High-throughput results: PubChem, several laboratories
Shown are actives, neighbours in structure and some others; about 1.4% of the full set was active somewhere.
BCLXL inh = inhibitors of human Bcl-xL | Q07817 | GST-Bcl-xL / FITC-Bim BH3 peptide fluorescence polarization | actives 0.7% (n = 320,000) | AID 2129 | inhibition, % at 10.9 µM;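 active = inhibition above the mean of all tested compounds plus 3 SD, cutoff set per campaign, cut at about 30% in these data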;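 note: 0% = DMSO wells and 100% = unlabeled Bim-BH3 peptide competitor; inhibitors lower millipolarization by displacing the labeled peptide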
GLD-1 TGE inh = GLD-1-TGE RNA interaction inhibition (C. elegans). purified GLD-1 + fluorescein TGE RNA, fluorescence polarization. Q17339. actives 0.44% (n = 320,000). inhibition, % at 5.96 µM;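 active = percent inhibition above a per-plate cutoff, the plate mean of test compounds plus 3 SD, cut at about 30% in these data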;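 note: 0% = DMSO wells with GLD-1 and probe and 100% = wells lacking GLD-1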
E coli Lon inh = inhibits E. coli Lon protease | P0A9M0 | purified E. coli Lon protease, fluorescence polarization | inhibition, % at 7.94 µM | actives 0.42% (n = 360,000) | AID 602123; in the data active = inhibition above about 13%, passing the limit was not always enough;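 note: 0% = enzyme with probe and DMSO and 100% = no enzyme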
Target sequence (P0A9M0 whole entry, looked up): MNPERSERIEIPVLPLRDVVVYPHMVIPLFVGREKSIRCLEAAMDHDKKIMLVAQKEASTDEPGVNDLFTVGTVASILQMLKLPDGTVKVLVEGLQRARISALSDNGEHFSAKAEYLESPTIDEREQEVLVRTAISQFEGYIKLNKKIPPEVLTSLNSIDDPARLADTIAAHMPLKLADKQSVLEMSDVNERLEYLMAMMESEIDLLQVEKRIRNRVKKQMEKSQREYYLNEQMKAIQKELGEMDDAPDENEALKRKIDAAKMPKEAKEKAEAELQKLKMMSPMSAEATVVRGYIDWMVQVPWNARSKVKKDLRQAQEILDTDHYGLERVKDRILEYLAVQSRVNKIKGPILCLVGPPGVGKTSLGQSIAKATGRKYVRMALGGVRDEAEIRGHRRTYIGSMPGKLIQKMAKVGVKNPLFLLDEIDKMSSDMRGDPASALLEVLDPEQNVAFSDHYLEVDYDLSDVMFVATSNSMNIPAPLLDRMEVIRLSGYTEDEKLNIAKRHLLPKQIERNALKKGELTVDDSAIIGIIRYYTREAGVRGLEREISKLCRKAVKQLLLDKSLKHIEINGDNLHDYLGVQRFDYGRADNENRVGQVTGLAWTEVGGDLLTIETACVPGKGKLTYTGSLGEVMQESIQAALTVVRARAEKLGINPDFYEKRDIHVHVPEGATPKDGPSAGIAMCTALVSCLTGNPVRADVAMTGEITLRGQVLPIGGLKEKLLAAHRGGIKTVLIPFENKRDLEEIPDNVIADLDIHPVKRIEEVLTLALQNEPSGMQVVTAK
MCL1 BIM primary = disrupts human MCL1 binding to BIM-BH3 peptide. GST-MCL1 / FITC-Bim-BH3 fluorescence polarization. inhibition, % at 10.9 µM. actives 0.68% (n = 320,000);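 active = inhibition above the mean inhibition of all tested compounds plus 3 SD, set per campaign, cut at about 40% in these data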;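 note: 0% = DMSO wells and 100% = unlabeled Bim-BH3 peptide control; higher means more loss of mP so more displacement of Bim peptide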
MEX-5 binding = C. elegans MEX-5 TCR-2 RNA binding activity; Q9XUB2; MEX-5/FITC-TCR2 RNA binding, fluorescence polarization; hits give low values; activity score (negative = inhibition of binding), % at 10 µM; actives 0.38% (n = 300,000); AID 1832;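 active = inhibition past about -25% in most replicates, and total fluorescence under double the plate's negative control median, limit read from the data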;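 note: 0% = DMSO and -100% = 5 µM competing unlabeled TCR2 RNA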
eLon confirm = E. coli Lon inhibition confirmation | inhibition, % at 7.94 µM | purified E. coli Lon, fluorescence polarization | actives 31% (n = 1,400) | AID 602230 | shares compounds with E coli Lon inh; in the data active = inhibition above about 16%;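 note: 0% = enzyme with probe and DMSO and 100% = no enzyme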
Starred values were filed as active, the others as inactive.

Results for Cn1c(=O)c2c(-c3ccccc3)n(-c3cccc(O)c3)cc2n(C)c1=O ?
E coli Lon inh: 18*; eLon confirm: 6

What do the screens show for `CC(=O)OC1CC(C)(C)N(OC(=O)c2ccccc2)C(C)(C)C1`?
BCLXL inh: 0; GLD-1 TGE inh: 0; E coli Lon inh: 15*; MCL1 BIM primary: -4; MEX-5 binding: 1; eLon confirm: 6

How did COc1cc(NC(=O)C2(C)CCCN2C(=O)C(C)C)cc(OC)c1OC (stereo unspecified) do in these assays?
E coli Lon inh: -12

What do the screens show for `Fc1ccc(CN2CC[C@H]3C=CCc4cccc(c43)C2)cc1`?
BCLXL inh: 9; GLD-1 TGE inh: 0; E coli Lon inh: 30*; MCL1 BIM primary: 11; eLon confirm: -9

What do the screens show for `N#Cc1cccc(-c2csc(C(O)(c3ccccc3)C(F)(F)F)n2)c1` (stereo unspecified)?
E coli Lon inh: 7

How did O=C(O)c1cc(N2N=C(C(F)(F)F)/C(=C/C=C/c3ccco3)C2=O)ccc1Cl do in these assays?
E coli Lon inh: 28*; eLon confirm: -12

Results for Cc1ccc(NS(=O)(=O)c2cc3c4c(cccc4c2)C(=O)NC3=O)cc1 ?
BCLXL inh: 3; GLD-1 TGE inh: 3; E coli Lon inh: 10; MCL1 BIM primary: 2; MEX-5 binding: -4

How did CNc1ccc(-c2cccc(CO)c2)cn1 do in these assays?
E coli Lon inh: -9

Results for Cc1ncc([N+](=O)[O-])n1CC(=O)Nc1cccc(C(F)(F)F)c1 ?
BCLXL inh: 10; GLD-1 TGE inh: 1; E coli Lon inh: 29*; MCL1 BIM primary: 5; MEX-5 binding: 4; eLon confirm: -91

How did Cc1nc2ccc(Cl)cc2n1C do in these assays?
E coli Lon inh: 2

Results for O=C1c2ccccc2S(=O)(=O)N1CC(O)Cn1ccc2ccccc21 (stereo unspecified) ?
BCLXL inh: 24; GLD-1 TGE inh: 16; E coli Lon inh: 112*; MCL1 BIM primary: 21; MEX-5 binding: -11; eLon confirm: 45*

What do the screens show for `O=C(/C=C/c1ccc(O)c(O)c1)OCCc1ccccc1`?
BCLXL inh: 18; GLD-1 TGE inh: 6; E coli Lon inh: 0; MCL1 BIM primary: 33; MEX-5 binding: -1

How did CCOc1cc(/C=C(/C#N)c2nc3ccccc3[nH]2)ccc1Oc1ccc([N+](=O)[O-])cn1 do in these assays?
BCLXL inh: -4; GLD-1 TGE inh: -3; E coli Lon inh: -12; MCL1 BIM primary: 1; MEX-5 binding: 0

Results for CC1(OC(=O)c2ccco2)C(=O)C=C2C=C(c3ccc(C#N)cc3)OC=C2C1=O (stereo unspecified) ?
BCLXL inh: 12; GLD-1 TGE inh: 13; MCL1 BIM primary: 19; MEX-5 binding: -20

How did CCn1c(CC(=O)Nc2ccccc2F)nnc1SCC(=O)NC1CCCC1 do in these assays?
BCLXL inh: -6; GLD-1 TGE inh: 0; E coli Lon inh: 17*; MCL1 BIM primary: -1; MEX-5 binding: 1; eLon confirm: 5

Results for S=c1[nH]nc(-c2ccccn2)n1/N=C/c1ccc(Cl)cc1 ?
BCLXL inh: -26; GLD-1 TGE inh: -8; E coli Lon inh: 18*; MCL1 BIM primary: -28; MEX-5 binding: 2; eLon confirm: -2

What do the screens show for `CCCCOC(=O)/C=C/c1ccc(OC(=O)OC)c(OC(=O)OC)c1`?
BCLXL inh: 2; GLD-1 TGE inh: 1; E coli Lon inh: 28*; MCL1 BIM primary: 4; MEX-5 binding: -2; eLon confirm: -30

How did O=C(Nc1ccccc1)c1nn(-c2cccc(C(F)(F)F)c2)ccc1=O do in these assays?
BCLXL inh: 7; GLD-1 TGE inh: 0; E coli Lon inh: -6; MCL1 BIM primary: 6; MEX-5 binding: -1

How did Cc1cc(Cl)ccc1Nc1ncccc1C(N)=O do in these assays?
BCLXL inh: 3; GLD-1 TGE inh: 1; E coli Lon inh: -8; MCL1 BIM primary: -2; MEX-5 binding: -1

What do the screens show for `COc1ccc(NC(=O)Nc2ccc(OCc3ccccc3)cc2)cn1`?
E coli Lon inh: 25*; MEX-5 binding: -37*; eLon confirm: 25*
